According to the supplement of paper PMC9135407:
Several values for one entry are separate records, joined by “and”; a condition that tells them apart may be missing. Equal values may be shown once. Where a name gives a salt, the structure may show the parent alone. The whole screen tested about 5,800 compounds, of which about 620 (11%) showed activity. This excerpt belongs to a sample that is enriched for actives. Values without a mark were called inactive.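 Rule for the calls: active = score above a cut-off or among the top three wells of a plate; in these data no inactive exceeds 0.85.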

Tested on: primary human hepatic stellate cells (donor 1)
Assay: scaled lipid accumulation score (0 = DMSO-like, 1 = nortriptyline-like); higher = stronger HSC inactivation (lipid re-accumulation), active = hit call of the paper
Conditions: 48 h
[1] = library stock concentration: 1 mM
[2] = library stock concentration: 10 mM
[3] = library stock concentration: 3.33 mM
[4] = library stock concentration: 80 uM
[5] = library stock concentration: 400 uM
[6] = library stock concentration: 2 mM

Question: For CC/C=C\C/C=C\C/C=C\C/C=C\C/C=C\C/C=C\CCC(=O)NCCO [Docosahexaenoyl Ethanolamide], which “scaled lipid accumulation score” value [1] is on record?
Answer: 0.03

Question: COc1cc(OC2CCN(C)CC2)ccc1Nc1ncc2c(n1)n(C1CCCC1)c(=O)n2C [listing 1 of 2 here] was tested. Which “scaled lipid accumulation score” value [2] did it give?
Answer: 1.06 (active)

Question: For COc1cc(OC2CCN(C)CC2)ccc1Nc1ncc2c(n1)n(C1CCCC1)c(=O)n2C [listing 2 of 2 here], which “scaled lipid accumulation score” value [3] is on record?
Answer: 0.441

Question: With COc1cc(N2CCC(N3CCN(C)CC3)CC2)ccc1Nc1ncnc(Nc2ccccc2S(=O)(=O)C(C)C)n1 as the compound, how does the “scaled lipid accumulation score” value [4] read?
Answer: ≤ 0

Question: And the “scaled lipid accumulation score” value [5]?
Answer: 0.045

Question: What about the “scaled lipid accumulation score” value [6] of the same compound?
Answer: 0.433

Question: And the “scaled lipid accumulation score” value [2]?
Answer: 0.819

Question: C[C@H](C(=O)O)c1ccc(-c2ccccc2)c(F)c1 [(S)-Flurbiprofen] was tested. Which “scaled lipid accumulation score” value [1] did it give?
Answer: 0.003

Question: Nc1ccc(C(=O)Nc2cccc(-c3nc(N4CCOCC4)c4oc5ncccc5c4n3)c2)cn1 [listing 1 of 3 here] was tested. Which “scaled lipid accumulation score” value [4] did it give?
Answer: ≤ -0.009

Question: What about the “scaled lipid accumulation score” value [5] of the same compound?
Answer: 0.031 and ≤ -0.005

Question: What about the “scaled lipid accumulation score” value [6] of the same compound?
Answer: 0.229

Question: What about the “scaled lipid accumulation score” value [3] of the same compound?
Answer: 0.647

Question: For Cl.Nc1ccc(C(=O)Nc2cccc(-c3nc(N4CCOCC4)c4oc5ncccc5c4n3)c2)cn1, which “scaled lipid accumulation score” value [6] is on record?
Answer: 1.74 (active)

Question: What about the “scaled lipid accumulation score” value [2] of the same compound?
Answer: 1.25 (active)

Question: Which “scaled lipid accumulation score” value [4] does the source give for Cc1c(CN2CCN(C(=O)[C@H](C)O)CC2)sc2c(N3CCOCC3)nc(-c3cnc(N)nc3)nc12 here?
Answer: 0.079

Question: And the “scaled lipid accumulation score” value [5]?
Answer: ≤ -0.015

Question: What about the “scaled lipid accumulation score” value [6] of the same compound?
Answer: ≤ -0.016

Question: And the “scaled lipid accumulation score” value [3]?
Answer: ≤ 0

Question: What about the “scaled lipid accumulation score” value [2] of the same compound?
Answer: ≤ 0 and ≤ -0.016

Question: How did the “scaled lipid accumulation score” value [4] turn out when COc1ccc(-c2nc(N3CCOCC3)c3sc(CN(C)c4ncc(C(=O)NO)cn4)cc3n2)cn1 was run?
Answer: 0.745

Question: What about the “scaled lipid accumulation score” value [5] of the same compound?
Answer: 0.648

Question: What about the “scaled lipid accumulation score” value [6] of the same compound?
Answer: 0.67

Question: What about the “scaled lipid accumulation score” value [3] of the same compound?
Answer: 0.439

Question: What about the “scaled lipid accumulation score” value [2] of the same compound?
Answer: 0.447 and 0.588

Question: For O=c1cc(N2CCOCC2)oc2c1ccc1ccccc12, which “scaled lipid accumulation score” value [4] is on record?
Answer: ≤ 0

Question: And the “scaled lipid accumulation score” value [5]?
Answer: ≤ 0

Question: And the “scaled lipid accumulation score” value [6]?
Answer: ≤ 0

Question: What about the “scaled lipid accumulation score” value [2] of the same compound?
Answer: ≤ 0 and 0.033

Question: Which “scaled lipid accumulation score” value [1] does the source give for Oc1cccc(-c2nc(N3CCOCC3)c3sccc3n2)c1 [PI3-Kinase .alpha. Inhibitor 2] here?
Answer: ≤ 0

Question: Which results are given for CC(C)(O)c1cc2nc(-c3cnc(N)nc3)nc(N3CCOCC3)c2s1?
Answer: scaled lipid accumulation score [5]: ≤ -0.005; scaled lipid accumulation score [6]: ≤ -0.005; scaled lipid accumulation score [2]: 0.006

Question: With O=c1cc(N2CCOCC2)oc2c1ccc1ccccc12 [DNA-PK Inhibitor II] as the compound, how does the “scaled lipid accumulation score” value [3] read?
Answer: ≤ 0

Question: Nc1ccc(C(=O)Nc2cccc(-c3nc(N4CCOCC4)c4oc5ncccc5c4n3)c2)cn1 [listing 2 of 3 here] was tested. Which “scaled lipid accumulation score” value [2] did it give?
Answer: 0.915 (active)

Question: Oc1cccc(-c2nc(N3CCOCC3)c3oc4ncccc4c3n2)c1 [listing 1 of 2 here] was tested. Which “scaled lipid accumulation score” value [2] did it give?
Answer: 0.923 (active)

Question: Which “scaled lipid accumulation score” value [4] does the source give for Oc1cccc(-c2nc(N3CCOCC3)c3oc4ncccc4c3n2)c1 [listing 2 of 2 here] here?
Answer: 0.118

Question: What about the “scaled lipid accumulation score” value [5] of the same compound?
Answer: 0.051 and ≤ -0.005

Question: And the “scaled lipid accumulation score” value [1]?
Answer: ≤ 0

Question: What about the “scaled lipid accumulation score” value [6] of the same compound?
Answer: ≤ -0.009 and ≤ -0.005

Question: And the “scaled lipid accumulation score” value [3]?
Answer: 0.203 and 0.016

Question: What about the “scaled lipid accumulation score” value [2] of the same compound?
Answer: 0.796 and 0.279

Question: With Nc1ccc(C(=O)Nc2cccc(-c3nc(N4CCOCC4)c4oc5ncccc5c4n3)c2)cn1 [listing 3 of 3 here] as the compound, how does the “scaled lipid accumulation score” value [2] read?
Answer: 0.995 (active)

Question: For CC(Cc1ccc(O)c(O)c1)C(C)Cc1ccc(O)c(O)c1 (stereo unspecified) [Nordihydroguaiaretic Acid], which “scaled lipid accumulation score” value [1] is on record?
Answer: 0.042

Question: What does the source list for COc1ccc(-n2c(C)c([N+](=O)[O-])c3ccc(O)cc32)cc1?
Answer: scaled lipid accumulation score [3]: 0.252; scaled lipid accumulation score [2]: 0.703

Question: With O/N=C/c1ccc(-c2ccc(O)c(F)c2)c(Cl)c1O as the compound, how does the “scaled lipid accumulation score” value [2] read?
Answer: 0.02

Question: Which “scaled lipid accumulation score” value [2] does the source give for COc1ccc([C@H]2CNC(=O)C2)cc1OC1CCCC1 [(S)-(+)-Rolipram] here?
Answer: ≤ -0.006

Question: C[C@H](N)C(=O)CCCCCC(=O)O [KAPA (hydrochloride)] was tested. Which “scaled lipid accumulation score” value [1] did it give?
Answer: 0.007

Question: How did the “scaled lipid accumulation score” value [3] turn out when O=C1[C@H](Cc2ccc(O)cc2)N2C(=O)CCN(C(=O)NCc3ccccc3)[C@H]2CN1Cc1cccc2ccccc12 was run?
Answer: ≤ 0

Question: And the “scaled lipid accumulation score” value [2]?
Answer: 0.29

Question: Which results are given for CC(=Cc1ccc(C(=O)O)cc1)c1ccc2c(c1)C(C)(C)CCC2(C)C?
Answer: scaled lipid accumulation score [1]: ≤ -0.021; scaled lipid accumulation score [2]: ≤ 0

Question: How did the “scaled lipid accumulation score” value [3] turn out when CC(=Cc1ccc(C(=O)O)cc1)c1ccc2c(c1)C(C)(C)CCC2(C)C [TTNPB (Arotinoid Acid)] was run?
Answer: ≤ 0

Question: And the “scaled lipid accumulation score” value [2]?
Answer: ≤ -0.001

Question: For CCCCCCCCCC(=O)N[C@@H](Cc1c[nH]c2ccccc12)C(=O)N[C@@H](CC(N)=O)C(=O)N[C@@H](CC(=O)O)C(=O)N[C@@H]1C(=O)NCC(=O)N[C@@H](CCCN)C(=O)N[C@@H](CC(=O)O)C(=O)N[C@H](C)C(=O)N[C@@H](CC(=O)O)C(=O)NCC(=O)N[C@H](CO)C(=O)N[C@@H]([C@H](C)CC(=O)O)C(=O)N[C@@H](CC(=O)c2ccccc2N)C(=O)O[C@@H]1C [DAPTOMYCIN (5 millimolar/DMSO)], which “scaled lipid accumulation score” value [2] is on record?
Answer: ≤ 0

Question: CC(C)c1nn(-c2c(Cl)cccc2Cl)c2nc(Cc3ccc(OCCO)cc3)[nH]c(=O)c12 was tested. Which “scaled lipid accumulation score” value [4] did it give?
Answer: 0.074

Question: What about the “scaled lipid accumulation score” value [5] of the same compound?
Answer: 0.071

Question: What about the “scaled lipid accumulation score” value [6] of the same compound?
Answer: 0.275

Question: And the “scaled lipid accumulation score” value [2]?
Answer: 0.136

Question: O=[N+]([O-])c1ccccc1S(=O)(=O)NCC1CCC(CNCC2CCc3ccccc3C2)CC1 (stereo unspecified) [NTNCB hydrochloride] was tested. Which “scaled lipid accumulation score” value [2] did it give?
Answer: 0.622

Question: For NC(=O)N/N=C/c1ccc(Oc2ccc(F)cc2)cc1, which “scaled lipid accumulation score” value [2] is on record?
Answer: 0.015

Question: C#C[C@]1(O)CC[C@H]2[C@@H]3CCc4cc(O)ccc4[C@H]3CC[C@@]21C [Ethinyl estradiol] was tested. Which “scaled lipid accumulation score” value (library stock concentration: 6.7 mM) did it give?
Answer: 0.516

Question: What about the “scaled lipid accumulation score” value [2] of the same compound?
Answer: ≤ 0

Question: With C#C[C@]1(O)CC[C@H]2[C@@H]3CCc4cc(O)ccc4[C@H]3CC[C@@]21C as the compound, how does the “scaled lipid accumulation score” value [2] read?
Answer: 0.186

Question: Which results are given for C#C[C@]1(O)CC[C@H]2[C@@H]3CCC4=Cc5oncc5C[C@]4(C)[C@H]3CC[C@@]21C [Danazol]?
Answer: scaled lipid accumulation score: 0.447; scaled lipid accumulation score (library stock concentration: 5.9 mM): 0.204 and 0.103; scaled lipid accumulation score [2]: ≤ 0

Question: With C#C[C@]1(O)CC[C@H]2[C@@H]3CCC4=Cc5oncc5C[C@]4(C)[C@H]3CC[C@@]21C as the compound, how does the “scaled lipid accumulation score” value [2] read?
Answer: 0.336

Question: C#C[C@]1(O)CC[C@H]2[C@@H]3CCC4=Cc5oncc5CC4(C)[C@H]3CCC21C (stereo partly specified) [Danazol] was tested. Which “scaled lipid accumulation score” value [2] did it give?
Answer: 0.915 (active)

Question: With C#C[C@]1(O)CC[C@H]2[C@@H]3CCc4cc(O)ccc4[C@H]3CC[C@@]21C [Ethinyl Estradiol] as the compound, how does the “scaled lipid accumulation score” value [3] read?
Answer: ≤ 0

Question: And the “scaled lipid accumulation score” value [2]?
Answer: 0.277
